# Experimental data taken from PubChem BioAssay AID686978 (National Center for Advancing Translational Sciences (NCATS), 2013).
# The whole screen tested about 420,000 compounds, of which about 64,000 (15%) were called active. About 27% were inconclusive and are not listed. Only a sample is shown. A number with no mark means an inactive call. The call rests on the fitted dose curve; in most records, active means well fitted inhibition curve with a large enough effect; inconclusive means small, poorly fitted or top-dose-only effect; inactive means flat fitted curve, though single readings scatter.
# Test: qHTS for Inhibitors of human tyrosyl-DNA phosphodiesterase 1 (TDP1): qHTS in cells in absence of CPT; further: nearly all actives have a fitted effect of over 55% in size
# Conditions: DT40 Tdp1-/- hTDP1 cells, no CPT, ATP luminescence, 48 h; activity change, negative = growth inhibition: at 46.2 µM (top of the series)
# Summary of the method: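 Growth kinetics read by CellTiter-Glo luminescence after ≥48 hr at 37 °C. Cells: DT40 Tdp1-/- stably carrying human TDP1, 400 per well, compound exposure in the absence of CPT (DMSO vehicle).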
# On the % scale 0 is the no-effect control and ±100 the full control effect; potency means the concentration at half of the fitted maximal effect.
SMILES,"activity change, negative = growth inhibition",Potency
COC(=O)c1ccc(OCC(O)CN(CCO)CC(O)Cn2ccc3ccccc32)cc1 (stereo unspecified),-27.5%,–
COc1ccc(CNC(=O)C2=Cc3cccc(OC)c3OC2)cc1OC,-19.7%,–
Cc1nc(COc2cccc(Cl)c2)sc1C(=O)/C=C/N(C)C,-10.1%,–
CCCCOC(=O)Nc1nnc(CC(=O)NCc2ccccc2)s1,-11.9%,–
COC(=O)[C@@H](NC(=O)NCc1cccc(OC)c1)C(C)C,-10.4%,–
COc1ccc(CC(=O)Nc2sc(Cc3ccccc3)c(C)c2C(N)=O)cc1,-17.9%,–
O=C(COC(=O)C1(c2ccc(F)cc2)CCCC1)N1CCNC1=O,-6.05%,–
Cc1cc(Nc2cccc(F)c2)n2ncnc2n1,-1.84%,–
CSCCC(NS(=O)(=O)/C=C/c1ccccc1)C(=O)N1CCC(C)CC1 (stereo unspecified),-17%,–
Cc1nc2cc(S(=O)(=O)C(F)(F)F)ccc2s1,-6.85%,–
Cc1cccc(N2C(=O)c3ccc(C(=O)Nc4cccc(C(=O)O)c4)cc3C2=O)c1,-29.4%,–
Cc1ccc(S(=O)(=O)c2ccc(Cl)cc2)cc1S(=O)(=O)NC(C(=O)O)C(C)C (stereo unspecified),-8.65%,–
CSc1ncccc1C(=O)OCc1ccc(Br)cc1,-0.34%,–
C/C(=N/NC(=O)c1ccn(C)n1)c1ccncc1,14.9%,–
O=C(Nc1cc(S(=O)(=O)N2CCOCC2)ccc1N1CCOCC1)c1c(F)cccc1Cl,-28.8%,–
COc1cccc(OCc2nnc3n2N=C(c2ccccc2)C(CC(=O)O)S3)c1 (stereo unspecified),-1.23%,–
COC(=O)c1ccccc1NC(=O)CN(Cc1ccccc1)S(C)(=O)=O,–,inactive
C=CCN(c1ccc(C(=O)Nc2cc(C)cc(C)c2)cc1)S(C)(=O)=O,-24.1%,–
COc1ccc(S(=O)(=O)N(C)CC(=O)N2CCCC2)cc1Cl,-25.7%,–
COc1cc(OC)cc(C(=O)Nc2ccc3nc(Nc4cccc(C(F)(F)F)c4)cc(C)c3c2)c1,–,5.8 µM (active)
CN=C(c1ccccc1)c1c(C)cccc1C,-12.2%,–
O=C1[C@@H](c2ccccc2)[C@@H](c2ccccc2)N1c1cccnc1,–,8.2 µM (active)
CCCc1[nH]nc2c1C(C1CC=CCC1)C(C#N)=C(N)O2 (stereo unspecified),–,13 µM (active)
Cc1ccc(S(=O)(=O)N2CC(O)C[C@H]2C(=O)OCC(=O)Nc2ccc(N3CCOCC3)cc2)cc1C (stereo partly specified),14.4%,–
CCOCC(=O)Nc1cc(OC)c(Cl)cc1OC,-4.91%,–
Cc1ccc2nc(NC(=O)c3nc(SCc4ccccc4F)ncc3Cl)sc2c1,11%,–

SMILES,"activity change, negative = growth inhibition",Potency
Cc1cc(OCCCC(=O)NCCN2C(=O)S/C(=C\c3cccnc3)C2=O)ccc1Cl,–,4.61 µM (active)
C=CCOc1ccc(/C=N/n2cncn2)cc1OC,-10.4%,–
Cc1ccc(C)c(-n2ccnc2SCC(N)=O)c1,-0.269%,–
COC(=O)c1ccc(OCC(=O)NC(C)(C)C)cc1,3.15%,–
O=C(COC(=O)c1ccc([N+](=O)[O-])cc1Cl)NC(=O)c1ccccc1,-7.52%,–
CN(C)C(=S)N=c1ssc(=S)n1Cc1ccco1,–,1.64 µM (active)
OC(c1cc(Cl)cc(Cl)c1)c1ncc(-c2ccccc2C(F)(F)F)[nH]1 (stereo unspecified),-29.3%,–
COc1ccccc1N1CCN(CCCNC(=O)c2cnn(-c3ccccc3Cl)c2C2CCN(C(=O)OC(C)(C)C)CC2)CC1,–,5.8 µM (active)
Cc1cc(C(=O)CCC(=O)NNC(=O)c2ccccc2O)c(C)s1,–,inactive
CCN(CC(=O)NCCc1ccccc1)S(=O)(=O)c1ccc(C)cc1,-8.2%,–
O=C(O)Cc1sc(-c2ccc(C(=O)O)cc2)nc1-c1ccccc1,1.9%,–
CCOC(=O)c1c(C)[nH]c(C(=O)NCCN2CCOCC2)c1C,14.9%,–
CC(=O)c1ccc(S(=O)(=O)Nc2ccc(C(=O)NCC(c3ccccc3)N(C)C)cc2)cc1 (stereo unspecified),-4.49%,–
CCOc1ccc2nc(NC(=O)c3cc([N+](=O)[O-])ccc3N3CCOCC3)sc2c1,–,18.4 µM (active)
CC1(C)Cc2ccccc2-c2c[nH]c(=O)n21,-10.5%,–
COc1ccccc1NC(=O)/C=C/C(N)=O,–,2.91 µM (active)
Cc1cc(=O)c2cc(C(=O)Nc3cccc(C)c3C)ccc2[nH]1,-15.6%,–
O=C(N[C@@H](Cc1c[nH]c2ccccc12)C(=O)O)OCC1c2ccccc2-c2ccccc21,-25.3%,–
O=C(COC(=O)C12CC3CC(CC(O)(C3)C1)C2)NC12CC3CC(CC(C3)C1)C2,-25.9%,–
CCNC(=O)C1(C)CCCN1C(=O)c1ccc(N(C)C)cc1 (stereo unspecified),-3.34%,–
CC(=O)N1CCN(CC(=O)Nc2ccc(SC(F)F)cc2)CC1,2.7%,–
O=C(CCC(=O)N1CC2CCCN2c2ccccc21)NCc1ccccc1Cl (stereo unspecified),–,16.4 µM (active)
Cc1cc(NC(=O)c2cccc(N3C(=O)CCC3=O)c2)no1,-17.9%,–
CCCCc1cc(=O)oc2cc(C)cc(OCc3nn[nH]n3)c12,-2.09%,–
Cc1ccc2nc(COc3cccc(NC(=O)c4ccccc4Cl)c3)cc(=O)n2c1,-18.2%,–
